Pf growth 48h: inhibits P. falciparum growth in the first generation, 48 h | Potency, µM (series often up to 28.7 µM), for inactives: at the top dose activity change, negative = inhibition, actives largely listed as inhibitors | P. falciparum luciferase growth in erythrocytes, 48 h | 5.9% of 310,000 active; note: % is set by controls: 0 for no effect and ±100 for the full control effect
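Cell-based growth assay: transgenic P. falciparum expressing firefly luciferase, cultured in red cells within RPMI 1640 containing 0.5% w/v Albumax, 24 mM bicarbonate and gentamycin. A drop in luciferase activity indicates inhibition.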
AmpC detergent: blocks E. coli AmpC beta-lactamase in detergent assay; P00811; AmpC hydrolysis of nitrocefin, absorbance 480 nm, 0.01% Triton; Potency, µM (doses to about 114 µM), for inactives: at the top dose activity change, negative = inhibition, usual class: inhibitors; 0.041% of 370,000 active; AID 485294;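 note: 0% = no-compound wells and -100% = no-enzyme wells; nearly all actives have a fitted effect of over 25% in size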
Target sequence (P00811 whole entry, looked up): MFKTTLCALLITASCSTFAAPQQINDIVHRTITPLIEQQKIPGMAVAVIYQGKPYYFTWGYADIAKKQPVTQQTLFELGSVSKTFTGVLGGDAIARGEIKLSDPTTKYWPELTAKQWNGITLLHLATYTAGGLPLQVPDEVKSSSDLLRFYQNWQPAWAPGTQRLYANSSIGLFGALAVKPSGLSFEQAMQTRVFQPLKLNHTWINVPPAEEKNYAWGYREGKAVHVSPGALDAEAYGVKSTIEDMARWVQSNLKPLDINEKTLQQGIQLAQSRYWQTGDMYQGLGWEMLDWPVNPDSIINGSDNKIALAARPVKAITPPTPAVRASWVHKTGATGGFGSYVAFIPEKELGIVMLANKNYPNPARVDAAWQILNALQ
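20 mM phosphate pH 7.0 + 0.01% (detergent screen) or 0.0001% Triton X-100; 5.3 nM AmpC reagent; cpd preinc 15 min RT; nitrocefin (800 uM stock) to start; A480 q20 s × 4 min; Activity was normalised to no-enzyme and no-compound control wells.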
Pf growth 96h: P. falciparum growth inhibition at 96 hour, primary screen for plastid delayed-death inhibitors | P. falciparum luciferase reporter growth, 96 h | Potency, µM (series often up to 28.7 µM), inactives show top-dose activity change, negative = inhibition, usual class: inhibitors | 6.9% of 320,000 active | AID 504834; note: % is set by controls: 0 for no effect and ±100 for the full control effect
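Readout is luminescence from an integrated firefly luciferase in P. falciparum. Red cells, 2% hematocrit and 0.05% parasitemia final, were cultured with compound through two parasite generations (96 hours) at 37 C, 5% CO2.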
Sm TGR inh: inhibitors of Schistosoma mansoni thioredoxin glutathione reductase; purified TGR, DTNB reduction, TNB absorbance 405 nm; Potency, µM (series often up to 114 µM), for the others: at the top dose activity change, negative = inhibition, most hits filed as inhibitors; 3% of 360,000 active; AID 485364; note: % is set by controls: 0 for no effect and ±100 for the full control effect; nearly all actives have a fitted effect of over 60% in size
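Kinetic colorimetric format: TGR-catalysed, NADPH-driven DTNB reduction monitored via TNB absorbance. Enzyme dispensed at 20 nM; compound exposure 15 min at room temperature before reaction start.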
SARS PLP yeast: inhibitors of SARS-CoV papain-like protease in yeast; S. cerevisiae expressing SARS-CoV PLpro, growth rescue; Potency, µM (doses to about 32.9 µM), inactives show at the top dose activity, positive = growth rescue, hits mostly activators; 0.19% of 330,000 active; AID 485353; calls by dose curve; note: 0% is about no effect; nearly all actives have a fitted effect of over 55% in size
AmpC no deterg: inhibitors of E. coli AmpC beta-lactamase without detergent | AmpC nitrocefin hydrolysis, absorbance 480 nm, 0.0001% Triton | Potency, µM (doses to about 57.1 µM), without a hit: at the top dose activity change, negative = inhibition, hits mostly inhibitors | 0.52% of 330,000 active | AID 485341;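 note: plate controls were no compound for no effect and no enzyme for full effect; nearly all actives have a fitted effect of over 20% in size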
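20 mM phosphate pH 7.0 + 0.01% (detergent screen) or 0.0001% Triton X-100; 5.3 nM AmpC reagent; cpd preinc 15 min RT; nitrocefin (800 uM stock) to start; A480 q20 s × 4 min; Activity was normalised to no-enzyme and no-compound control wells.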
Starred values were filed as active, the others as inactive; ? = inconclusive; . = not tested or not shown. The list is not random: actives were taken first. Their share in the collection is about 12%. Unless noted, calls come from the whole dose curve; as a rule, active = well fitted curve in the direction sought with a large enough effect; inconclusive = small, poorly fitted or top-dose-only effect, or another doubt; inactive = no such curve, though single readings can be large; an effect the other way counts as inactive or inconclusive. Potency is the fitted concentration of half-maximal effect.

SMILES | Pf growth 48h | AmpC detergent | Pf growth 96h | Sm TGR inh | SARS PLP yeast | AmpC no deterg
CCN(CC)c1ccc(S(=O)(=O)N2CCOCC2)cc1NC(=O)COC(=O)/C=C/c1ccc(C)o1 | ? | ? | -6% | 32µM* | -3% | 50%
COc1ccc(C(=O)NCc2nnc(SCC(=O)Nc3nc4ccccc4s3)o2)cc1OC | -15% | 3% | 7% | 2% | -1% | -30%
COc1ccc(C2CC(=O)c3sc(N)nc3C2)cc1 (stereo unspecified) | 2.9µM* | -21% | 2.6µM* | -25% | 19% | -16%
Cc1ccc(SCC(=O)Nc2cc(S(=O)(=O)N3CCCCC3)ccc2C)cc1 | . | . | . | . | -1% | -19%
Cc1cccc(OCC(=O)N2CCc3ccccc3C2)c1 | 0% | -11% | ? | -1% | -1% | -12%
N=c1c2c(-c3ccccc3)c(-c3ccccc3)oc2ncn1CCCN1CCOCC1 | 13µM* | -4% | 12µM* | -5% | 0% | 130%
Cc1ccc(C)c(N2CCN(S(=O)(=O)c3c(C(=O)N4CCC(C)CC4)c(C)n(C)c3C)CC2)c1 | . | 0% | . | 3% | . | .
COc1ccc(C(=O)NC(=S)Nc2ccc(Cl)c(C(=O)O)c2)cc1 | 94% | 3% | -10% | 40µM* | 1% | -19%
CCCNC(=O)C(Cc1ccccc1)NC(=O)c1cccc([N+](=O)[O-])c1 (stereo unspecified) | 8.3µM* | 2% | ? | -4% | 6% | -3%
CCOC(=O)N1CCN(S(=O)(=O)c2ccc(F)c(C(=O)Nc3cccc(Cl)c3C)c2)CC1 | 12µM* | -14% | -17% | 10% | 10% | 42%
Cc1ccc(C)c2[nH]c(=O)c(CN(CCN3CCOCC3)Cc3nnnn3CC3CCCO3)cc12 (stereo unspecified) | -23% | -9% | 77% | 20µM* | 9% | 54%
Fc1ccc(CSc2ncnc3nc[nH]c23)cc1 | 7% | ? | -2% | -1% | -12% | 1.6µM*
Cc1cccn2c(=O)c(C(=O)NCCCN3CCCCC3C)c(O)nc12 (stereo unspecified) | 10% | -14% | ? | ? | 7% | -21%
COc1ccc(OC)c(-c2cc(-c3cccnc3)nc(N)c2C#N)c1 | ? | -8% | 9.3µM* | 8% | -1% | 30%
Cc1c(C(=O)Oc2cc(N)n(S(C)(=O)=O)n2)cccc1[N+](=O)[O-] | 2% | -4% | ? | 8.9µM* | -3% | -23%
COc1ccc(/C=N/NC(=O)c2ccc(CN3C(=O)c4cccc5cccc3c45)cc2)cc1O | ? | 8% | -4% | 1% | 1% | -25%
CC(C)Cn1c(CN(C)Cc2ccccc2)nc2c1c(=O)n(C)c(=O)n2C | -15% | ? | -28% | 5% | -1% | 128%
Cc1ccc(-n2nc3c(=O)n(CCCC(=O)NCCN4CCN(C)CC4)nc(C)c3c2C)cc1 | ? | -6% | 12µM* | 0% | -1% | 55%
C/C(=N\Nc1ccc(Cl)c(C(=O)O)c1)c1ccc(N2CCOCC2)cc1 | 38% | -9% | 2% | ? | 1% | -7%
CC(=O)Oc1cc2cccc(OC(C)=O)c(=O)c2c(OC(C)=O)c1OC(C)=O | ? | ? | 15µM* | ? | 8.9µM* | -50%
Cc1oc(-c2ccccc2Cl)nc1CSCC(=O)NC1CCCC1 | . | ? | ? | -16% | -14% | 19%
Cc1ccc(-c2nnc(NCc3nc4ccccc4[nH]3)c3ccccc23)cc1S(=O)(=O)N1CCCCC1 | ? | -14% | 13µM* | 0% | -7% | -14%
CCOC(=O)c1sc(=S)n(C)c1NC(=O)c1ccc(OC)cc1 | 5% | -8% | 29% | -7% | 0% | -25%
CC(C)c1ccc2c(c1)CCC1C(C)(CN)CCCC21C (stereo unspecified) | ? | -6% | 10µM* | 9% | -1% | 52%
Cc1cc(C)nc(NS(=O)(=O)c2ccc(NC(=O)C3COc4ccccc4O3)cc2)n1 (stereo unspecified) | -1% | 2% | ? | 0% | 1% | -19%
SMILES | Pf growth 48h | AmpC detergent | Pf growth 96h | Sm TGR inh | SARS PLP yeast | AmpC no deterg
CCOc1ccc(NC(=O)c2c(NCc3ccc(C)o3)sc3c2CCCCC3)cc1 | . | 4% | . | 8.9µM* | . | .
CCCc1nc(SCC(=O)N2CCCc3ccccc32)c2c(=O)n(C)c(=O)n(C)c2n1 | ? | -4% | ? | 3% | 3% | 40µM*
CC(=O)OC1C[C@H](O[C@@H]2C(O)C[C@H](O[C@@H]3C(O)C[C@@H](OC4CC[C@]5(C)C(CCC6C5CC(O)[C@@]5(C)C(C7=CC(=O)OC7)CC[C@@]65O)C4)OC3C)OC2C)O[C@H](C)[C@H]1O[C@H]1OC(CO)C(O)C(O)C1O (stereo partly specified) | 8.5µM* | . | 4.8µM* | . | . | .
Cc1ccc(C)c(S(=O)(=O)c2cn(C)c3cc(N4CCCCC4C)c(F)cc3c2=O)c1 (stereo unspecified) | . | 16% | . | -1% | . | .
O=c1oc2cc(O)ccc2cc1-c1nc2c(s1)CCc1ccccc1-2 | -8% | -11% | 9.3µM* | -4% | 1% | -42%
COc1ccc(C2(CNC(=O)c3ccc(OC)c([N+](=O)[O-])c3)CCOCC2)cc1OC | -8% | ? | 2.3µM* | 0% | -1% | 36%
Cc1nccn1-c1c2c(c(C#N)c3nc4ccccc4n13)CCC2 | -17% | 1% | 19% | 25µM* | -1% | -12%
CC(C)Cn1c(=O)c(C(=O)NCc2ccc3c(c2)OCO3)c(O)c2ccccc21 | ? | -6% | ? | -3% | 11% | -18%
COc1ccc(OC)c(CN2CCN(Cc3cc(=O)oc4cc(O)ccc34)CC2)c1 | 3.7µM* | -10% | 2.6µM* | -16% | 2% | -29%
CCN(Cc1ccccc1)C(=O)c1ccc(C)c(S(=O)(=O)N2CCCCC2)c1 | ? | -14% | ? | 0% | 5% | 48%
CCc1ccc(C(C)NC(=O)/C=C/c2ccc(Br)cc2)cc1 (stereo unspecified) | 12% | -1% | . | 0% | -9% | -26%
COc1ccc2[nH]c(=O)c(C(c3nnnn3C3CCCC3)N(C)C3CCCCC3)cc2c1 (stereo unspecified) | 14% | -20% | ? | -2% | -1% | -31%
c1ccc(-n2nnc(-c3cccnc3)n2)cc1 | 183% | 5% | 162% | 2% | -1% | -32%
CCOc1ccccc1NC(=O)Cn1c(=O)n(Cc2nc(C)no2)c(=O)c2ccccc21 | . | 16% | . | 0% | . | .
CCOc1ccc(S(=O)(=O)N(CC(=O)Nc2cccnc2)c2ccc(F)cc2)cc1 | 19% | ? | 5.9µM* | 7% | -7% | 8%
COc1c2ccc(C(=O)NCCCCc3ccccc3)cc2nn1C | -6% | 1% | 35% | 15% | -2% | -17%
COc1cccc(N/C(SCc2ccccc2C)=C(/C#N)C(=O)NCc2cccs2)c1 | ? | -5% | 2.1µM* | -12% | -3% | -32%

High-throughput results: PubChem BioAssay, National Center for Advancing Translational Sciences (NCATS)
